This is part of a sample that, as a whole, favours compounds with a hit. Of some 83,000 tested, about 20% had one in any assay.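 The endpoint reported here, percent growth, reads 100 for growth as untreated, 0 for no net growth and -100 for all cells dead.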 Calls of active or inactive are those of the source. The calls were made as follows: active = growth percent below 10; inactive = the rest.
Experiments:
Assay in all cases: NCI-60 one-dose screen, 48 h (100 = growth as untreated, 0 = no growth, -100 = all killed)
SK-MEL-2 melanoma = tested on: SK-MEL-2 melanoma
EKVX NSCLC = tested on: EKVX NSCLC
SN12C renal = tested on: SN12C renal
UO-31 renal = tested on: UO-31 renal
TK-10 renal = tested on: TK-10 renal
ACHN renal = tested on: ACHN renal
CAKI-1 renal = tested on: CAKI-1 renal
A498 renal = tested on: A498 renal
CCRF-CEM leukemia = tested on: CCRF-CEM leukemia
MOLT-4 leukemia = details: 10 µM unless noted

Measured: growth

CCCCCCCCCCCCCCCCCC(=O)Nc1ccc(OC)cc1
inactive: SK-MEL-2 melanoma; 10 µM unless noted 102% | EKVX NSCLC; 10 µM unless noted 94.7% | SN12C renal; 10 µM unless noted 99.7% | UO-31 renal; 10 µM unless noted 88.8% | TK-10 renal; 10 µM unless noted 99.8% | ACHN renal; 10 µM unless noted 105% | CAKI-1 renal; 10 µM unless noted 98% | A498 renal; 10 µM unless noted 105% | CCRF-CEM leukemia; 10 µM unless noted 86.4% | MOLT-4 leukemia 102%

CN(C)CCOc1ccc(C(=O)C2[C@H](c3ccc(Cl)cc3)[C@@H](c3ccccc3)NC23C(=O)Nc2ccc(Cl)cc23)cc1 (stereo partly drawn)
active: SK-MEL-2 melanoma; 10 µM unless noted -92.5% | EKVX NSCLC; 10 µM unless noted -93.9% | SN12C renal; 10 µM unless noted -94.5% | UO-31 renal; 10 µM unless noted -99.7% | TK-10 renal; 10 µM unless noted -96.7% | ACHN renal; 10 µM unless noted -100% | CAKI-1 renal; 10 µM unless noted -98.6% | A498 renal; 10 µM unless noted -95.9% | CCRF-CEM leukemia; 10 µM unless noted -65.4% | MOLT-4 leukemia -77.4%

Fc1ccccc1CNc1nc(SCCN2CCOCC2)nc2c1cnn2CC(Cl)c1ccc(Br)cc1 (stereo not drawn)
inactive: SK-MEL-2 melanoma; 10 µM unless noted 31.1% | EKVX NSCLC; 10 µM unless noted 49% | SN12C renal; 10 µM unless noted 53.2% | TK-10 renal; 10 µM unless noted 58.9% | ACHN renal; 10 µM unless noted 25.1% | CAKI-1 renal; 10 µM unless noted 27% | A498 renal; 10 µM unless noted 53.8% | CCRF-CEM leukemia; 10 µM unless noted 22.4%
active: UO-31 renal; 10 µM unless noted -6.44% | MOLT-4 leukemia -25.2%

COc1ccc(-c2cc(C)nc3[nH]c(=O)sc23)cc1
active: UO-31 renal; 10 µM unless noted 3.27% | A498 renal; 10 µM unless noted 6.1%
inactive: SK-MEL-2 melanoma; 10 µM unless noted 100% | EKVX NSCLC; 10 µM unless noted 89.5% | SN12C renal; 10 µM unless noted 43.2% | TK-10 renal; 10 µM unless noted 17.1% | ACHN renal; 10 µM unless noted 31.9% | CAKI-1 renal; 10 µM unless noted 40.5% | CCRF-CEM leukemia; 10 µM unless noted 81.5% | MOLT-4 leukemia 86.8%

COC(=O)c1cccc(Oc2ccc(NC(=O)Nc3cc(C(F)(F)F)ccc3F)cc2)c1
inactive: SK-MEL-2 melanoma; 10 µM unless noted 73.1% | EKVX NSCLC; 10 µM unless noted 60.9% | SN12C renal; 10 µM unless noted 75.7% | UO-31 renal; 10 µM unless noted 73.9% | TK-10 renal; 10 µM unless noted 88.5% | ACHN renal; 10 µM unless noted 56.4% | CAKI-1 renal; 10 µM unless noted 62.4% | A498 renal; 10 µM unless noted 94.9% | CCRF-CEM leukemia; 10 µM unless noted 65% | MOLT-4 leukemia 64.7%

Cc1ccc(Nc2nnc(-c3c[nH]c4ccccc34)o2)c(C)c1
inactive: SK-MEL-2 melanoma; 10 µM unless noted 31.4% | EKVX NSCLC; 10 µM unless noted 21.9% | SN12C renal; 10 µM unless noted 18% | UO-31 renal; 10 µM unless noted 26.4% | TK-10 renal; 10 µM unless noted 45.8% | ACHN renal; 10 µM unless noted 34.3% | CAKI-1 renal; 10 µM unless noted 33.5% | A498 renal; 10 µM unless noted 112%
active: CCRF-CEM leukemia; 10 µM unless noted -0.0547% | MOLT-4 leukemia 0.191%

FC(F)(F)CN1CCN(CCn2c(C(F)(F)F)cc3c(Cl)ncnc32)CC1
inactive: EKVX NSCLC; 10 µM unless noted 70.8% | SN12C renal; 10 µM unless noted 34.8% | TK-10 renal; 10 µM unless noted 114% | CAKI-1 renal; 10 µM unless noted 24.1% | A498 renal; 10 µM unless noted 104%
active: SK-MEL-2 melanoma; 10 µM unless noted -89.4% | UO-31 renal; 10 µM unless noted -95.1% | ACHN renal; 10 µM unless noted -63% | CCRF-CEM leukemia; 10 µM unless noted -16.8% | MOLT-4 leukemia -39%

O=C(Nc1ccc(F)cc1)Nc1nc2ccc([N+](=O)[O-])cc2s1
active: SK-MEL-2 melanoma; 10 µM unless noted -44.6% | EKVX NSCLC; 10 µM unless noted 1.79% | SN12C renal; 10 µM unless noted -0.399% | UO-31 renal; 10 µM unless noted 4.33% | TK-10 renal; 10 µM unless noted 6.73% | ACHN renal; 10 µM unless noted 2.52% | CAKI-1 renal; 10 µM unless noted -12.5% | A498 renal; 10 µM unless noted -15%
inactive: CCRF-CEM leukemia; 10 µM unless noted 11.5% | MOLT-4 leukemia 14.6%

COc1ccc2nc(NC(=O)c3ccc(N(C)C)cc3)sc2c1
inactive: SK-MEL-2 melanoma; 10 µM unless noted 88.8% | EKVX NSCLC; 10 µM unless noted 63.4% | SN12C renal; 10 µM unless noted 85.6% | UO-31 renal; 10 µM unless noted 46.7% | TK-10 renal; 10 µM unless noted 115% | ACHN renal; 10 µM unless noted 77.5% | CAKI-1 renal; 10 µM unless noted 79.6% | A498 renal; 10 µM unless noted 95.6% | CCRF-CEM leukemia; 10 µM unless noted 47.7% | MOLT-4 leukemia 43.1%

CC/C(=C(/c1ccc(O)cc1)c1ccc(OCCN(C)C(=O)CCOCCNC(=O)Cc2ccc3c(c2)CN([C@@H]2CCC(=O)NC2=O)C3=O)cc1)c1ccccc1
inactive: SK-MEL-2 melanoma; 1 µM 101% | SK-MEL-2 melanoma; 10 µM 74.7% | EKVX NSCLC; 1 µM 102% | EKVX NSCLC; 10 µM 97.8% | SN12C renal; 1 µM 89% | SN12C renal; 10 µM 78% | UO-31 renal; 1 µM 92% | UO-31 renal; 10 µM 86.8% | TK-10 renal; 1 µM 94% | TK-10 renal; 10 µM 93.5% | ACHN renal; 1 µM 103% | ACHN renal; 10 µM 101% | CAKI-1 renal; 1 µM 99% | CAKI-1 renal; 10 µM 94.9% | A498 renal; 1 µM 127% | A498 renal; 10 µM 97.7% | CCRF-CEM leukemia; 10 µM 22.9%
active: CCRF-CEM leukemia; 1 µM 3.79%

O=C(O)CC1S/C(=N/N=C/c2nc3ccccc3s2)NC1=O (stereo not drawn)
inactive: SK-MEL-2 melanoma; 10 µM unless noted 116% | EKVX NSCLC; 10 µM unless noted 54.7% | SN12C renal; 10 µM unless noted 101% | UO-31 renal; 10 µM unless noted 52.7% | TK-10 renal; 10 µM unless noted 104% | ACHN renal; 10 µM unless noted 78.3% | CAKI-1 renal; 10 µM unless noted 77.3% | A498 renal; 10 µM unless noted 155% | CCRF-CEM leukemia; 10 µM unless noted 93% | MOLT-4 leukemia 95.2%
